Experimental findings from PubChem BioAssay (NCI) are described below.

This is part of a sample that, as a whole, favours compounds with a hit. Of some 83,000 tested, about 20% had one in any assay.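 Assay: single dose, 48 h. Readout: percent growth (0 = no net growth; negative = cell death). Active: <10.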 Values without a mark were called inactive. Activity calls are given as the source filed them.

One experiment relates to SF-268 CNS. Kind of experiment: NCI-60 one-dose screen, 48 h (100 = growth as untreated, 0 = no growth, -100 = all killed). Particulars: 10 µM unless noted.
As to `O=C1COCCN1c1ccc(NCc2cn(C(=O)c3ccc(Cl)cc3)c3ccccc23)cc1`, the growth is 98%.
Consider `COc1ccc(-c2cnc3ccccc3n2)cc1`, for which the growth is 94.6%.
`CCOC(=O)C1=C(N)Oc2c(sc3c(C)cccc23)C1c1ccc(OC)cc1` (stereo unspecified): the growth is 51%.
Same read-out and setting: as for `FC(F)(F)c1cc(Nc2ccc3c(OCCCN4CCOCC4)cccc3n2)ccc1Cl`, the figure is 54.6%; as for `COc1cc(C(=O)c2cc(C)c3[nH]c4ccc(O)cc4c3c2C)cc(OC)c1OC`, 24%.
The same measure, in the same setting: for `Cc1ccc(C(=O)N/N=C/c2cccc(Oc3ccccc3)c2)cn1` the value was 79.1%.
Same read-out and setting: for `CC(=O)CC(c1cccs1)c1c(-c2ccccc2)[nH]c2ccccc12` (stereo unspecified) the value was 85.6%.
As to `NC(=O)C1(Nc2ccc(Br)cc2)CCCC1`, the growth is 106%.
In the case of `COc1ccc(-c2c(C(=O)NS(C)(=O)=O)n(Cc3cccc(C(F)(F)F)c3)c3ccccc23)cc1`, the growth is 95%.
Consider `O=C1NC(=O)C(c2ccccc2)(c2ccccc2)N1Cc1cn(-c2c3ccccc3nc3ccccc23)nn1`, for which the growth is 89.3%.
Same read-out and setting: as for `CCCCn1c(-c2ccc(C(=O)O/N=C(\N)c3ccc(OC)cc3)cc2)nc(-c2ccccc2)c1-c1ccccc1`, the figure is 9.12% (active); as for `COc1cc(Nc2nc(NCCN)nc3cc[nH]c(=O)c23)cc(OC)c1`, 77.3%.
With `COc1ccc(-c2[nH]c3ccc(OC)cc3c2/C=C(\C#N)S(=O)(=O)c2ccccc2)cc1`, the growth was 33.8%.
In the case of `COc1ccc(C2=Nn3c(nnc3-c3cc(Cl)cc(Cl)c3Cl)SC2)cc1`, the growth is 22.6%.
On to `COc1ccc(C(=S)N2CCN(c3cccc(C)c3)CC2)cc1OC`, for which the growth was 84.7%.
For the molecule `COc1cc(CCCO)c(OC)c(OC)c1OC`, the growth is 101%.
On the same count and under the same terms, as for `O=C(Nc1nc2ccc(F)cc2s1)c1cccnc1Nc1ccc(Cl)cc1Cl`, the figure is 28.9%.
Take `Cc1cccc2c3c(sc12)C(c1ccc(F)cc1)C(C#N)=C(N)O3` (stereo unspecified): the growth was 27.8%.
Consider `BrCCCc1n(Cc2ccc3ccccc3c2)c2ccccc2[n+]1Cc1ccc2ccccc2c1`, for which the growth was -75.4% (active).
On the same count and under the same terms, as for `CCOC(=O)Cn1c(C)c(/C=N/NC(=O)c2cc3c(ccc4ccccc43)o2)c2ccccc21`, the figure is 35.7%.
Regarding `CCOC(=O)c1sc2ncc(-c3ccc(OC)cc3)n2c1C`, the growth was 98.1%.
As for `O=c1c2cccc(F)c2sc2c(NCCCNCCO)nc3ccccc3c12`, the growth is 41.9%.
Still for that read-out and setting: as for `CNCCCNc1nc2ccccc2c2c(=O)c3cc(F)ccc3sc12`, the figure is 51.5%; as for `CC(=O)OC[C@H]1OC(Sc2sc(C(=O)c3ccc(Cl)cc3)c(N)c2-c2nc3ccccc3s2)[C@H](OC(C)=O)[C@@H](OC(C)=O)[C@@H]1OC(C)=O` (stereo partly specified), 77.3%.
The same measure, in the same setting: for `OC(c1ccccc1)C(NC(Cc1ccccc1)c1ccccc1)c1ccccc1` (stereo unspecified) the value was 86.8%.
The same measure, in the same setting: for `CCOC(=O)c1cn2ncnc(Oc3ccc(NC(=O)NCCN(C)C)c(Cl)c3)c2c1C` the value was 65.1%; for `Cc1nc2ccccc2c(/C=C/c2ccccc2)c1C(=O)/C=C/c1ccc(C(F)(F)F)cc1`, -6.77% (active); for `Cc1[nH]c(C(=O)Nc2ccc(C(=O)NCCN)cc2OC(C)C)c(Cl)c1Cl`, 68.1%.
As to `CN1CCN(c2ccc(-c3cnc4c(-c5csc6ccccc56)cnn4c3)cc2)CC1`, the growth is -15.8% (active).
In the case of `c1ccc(-c2nc3sc(-c4ccccc4)cn3n2)cc1`, the growth is 92.3%.
Still for that read-out and setting: for `COc1c(B(O)O)cc(F)cc1-c1nc2ccc3[nH]ncc3c2c2c1CCCC2` the value was 9.38% (active).
On the same count and under the same terms, as for `CNCCCC12CCC(c3ccccc31)c1ccccc12`, the figure is 92.5%.
On to `C=C1C(=O)O[C@H]2[C@H]1CC/C(COC(=O)C(C)c1ccc(CC(C)C)cc1)=C\CC[C@@]1(C)O[C@@H]21` (stereo partly specified), for which the growth was 33.8%.
`CC1=C(C)C(=O)C(Nc2cccc(C(=O)OC(C)(C)C)c2)=C(Br)C1=O`: the growth is 93.7%.
Same read-out and setting: for `COc1ccc(C2CC(c3ccc(Nc4ccnc5cc(Cl)ccc45)cc3)=NN2C=O)cc1` (stereo unspecified) the value was 58%; for `Cc1nc(NC(=O)COc2ccc(/C=C3\Cc4ccc(Cl)cc4C3=O)cc2)sc1C`, 119%; for `Cc1ccc2c(-c3cc(-c4ccccc4)nc(N)c3C#N)cc(=O)oc2c1`, 99.1%.
On the same count and under the same terms, as for `CN(C)c1ccc(/C=N\Nc2cc(=O)[nH]c3ccc(Cl)cc23)cc1`, the figure is 99.5%.

For another experiment, the system named is SF-295 CNS. The experiment is described as above. Particulars: 10 µM unless noted.
Consider `O=C1COCCN1c1ccc(NCc2cn(C(=O)c3ccc(Cl)cc3)c3ccccc23)cc1`, for which the growth was 47.2%.
Same read-out and setting: as for `COc1ccc(-c2cnc3ccccc3n2)cc1`, the figure is 98.8%; as for `CCOC(=O)C1=C(N)Oc2c(sc3c(C)cccc23)C1c1ccc(OC)cc1` (stereo unspecified), 19.4%.
For the molecule `FC(F)(F)c1cc(Nc2ccc3c(OCCCN4CCOCC4)cccc3n2)ccc1Cl`, the growth is 0.167% (active).
As to `COc1cc(C(=O)c2cc(C)c3[nH]c4ccc(O)cc4c3c2C)cc(OC)c1OC`, the growth was 9.6% (active).
For the molecule `Cc1ccc(C(=O)N/N=C/c2cccc(Oc3ccccc3)c2)cn1`, the growth is 41.6%.
Consider `CC(=O)CC(c1cccs1)c1c(-c2ccccc2)[nH]c2ccccc12` (stereo unspecified), for which the growth is 80.4%.
`NC(=O)C1(Nc2ccc(Br)cc2)CCCC1`: the growth is 106%.
The same measure, in the same setting: as for `COc1ccc(-c2c(C(=O)NS(C)(=O)=O)n(Cc3cccc(C(F)(F)F)c3)c3ccccc23)cc1`, the figure is 89.8%.
On to `O=C1NC(=O)C(c2ccccc2)(c2ccccc2)N1Cc1cn(-c2c3ccccc3nc3ccccc23)nn1`, for which the growth was 99%.
Still for that read-out and setting: for `CCCCn1c(-c2ccc(C(=O)O/N=C(\N)c3ccc(OC)cc3)cc2)nc(-c2ccccc2)c1-c1ccccc1` the value was -40.8% (active); for `COc1cc(Nc2nc(NCCN)nc3cc[nH]c(=O)c23)cc(OC)c1`, 102%; for `COc1ccc(-c2[nH]c3ccc(OC)cc3c2/C=C(\C#N)S(=O)(=O)c2ccccc2)cc1`, 10.6%.
`COc1ccc(C2=Nn3c(nnc3-c3cc(Cl)cc(Cl)c3Cl)SC2)cc1`: the growth was 0.025% (active).
The same measure, in the same setting: as for `COc1ccc(C(=S)N2CCN(c3cccc(C)c3)CC2)cc1OC`, the figure is 57.4%; as for `COc1cc(CCCO)c(OC)c(OC)c1OC`, 106%; as for `O=C(Nc1nc2ccc(F)cc2s1)c1cccnc1Nc1ccc(Cl)cc1Cl`, 4.3% (active).
With `Cc1cccc2c3c(sc12)C(c1ccc(F)cc1)C(C#N)=C(N)O3` (stereo unspecified), the growth is 5.18% (active).
For the molecule `BrCCCc1n(Cc2ccc3ccccc3c2)c2ccccc2[n+]1Cc1ccc2ccccc2c1`, the growth was -91.1% (active).
The same measure, in the same setting: for `CCOC(=O)Cn1c(C)c(/C=N/NC(=O)c2cc3c(ccc4ccccc43)o2)c2ccccc21` the value was 19.3%; for `CCOC(=O)c1sc2ncc(-c3ccc(OC)cc3)n2c1C`, 96.4%.
In the case of `O=c1c2cccc(F)c2sc2c(NCCCNCCO)nc3ccccc3c12`, the growth was 63.7%.
`CNCCCNc1nc2ccccc2c2c(=O)c3cc(F)ccc3sc12`: the growth was 81.5%.
Turning to `CC(=O)OC[C@H]1OC(Sc2sc(C(=O)c3ccc(Cl)cc3)c(N)c2-c2nc3ccccc3s2)[C@H](OC(C)=O)[C@@H](OC(C)=O)[C@@H]1OC(C)=O` (stereo partly specified), the growth is 95.1%.
On the same count and under the same terms, for `OC(c1ccccc1)C(NC(Cc1ccccc1)c1ccccc1)c1ccccc1` (stereo unspecified) the value was 93.1%; for `CCOC(=O)c1cn2ncnc(Oc3ccc(NC(=O)NCCN(C)C)c(Cl)c3)c2c1C`, 94.6%.
For the molecule `Cc1nc2ccccc2c(/C=C/c2ccccc2)c1C(=O)/C=C/c1ccc(C(F)(F)F)cc1`, the growth was -74.2% (active).
Consider `Cc1[nH]c(C(=O)Nc2ccc(C(=O)NCCN)cc2OC(C)C)c(Cl)c1Cl`, for which the growth is 89.7%.
On the same count and under the same terms, for `CN1CCN(c2ccc(-c3cnc4c(-c5csc6ccccc56)cnn4c3)cc2)CC1` the value was -49.7% (active); for `c1ccc(-c2nc3sc(-c4ccccc4)cn3n2)cc1`, 101%; for `COc1c(B(O)O)cc(F)cc1-c1nc2ccc3[nH]ncc3c2c2c1CCCC2`, 10.8%.
Turning to `CNCCCC12CCC(c3ccccc31)c1ccccc12`, the growth is 100%.
Turning to `C=C1C(=O)O[C@H]2[C@H]1CC/C(COC(=O)C(C)c1ccc(CC(C)C)cc1)=C\CC[C@@]1(C)O[C@@H]21` (stereo partly specified), the growth is 83.1%.
Same read-out and setting: for `CC1=C(C)C(=O)C(Nc2cccc(C(=O)OC(C)(C)C)c2)=C(Br)C1=O` the value was 101%; for `COc1ccc(C2CC(c3ccc(Nc4ccnc5cc(Cl)ccc45)cc3)=NN2C=O)cc1` (stereo unspecified), 51.5%; for `Cc1nc(NC(=O)COc2ccc(/C=C3\Cc4ccc(Cl)cc4C3=O)cc2)sc1C`, 110%.
Still for that read-out and setting: as for `Cc1ccc2c(-c3cc(-c4ccccc4)nc(N)c3C#N)cc(=O)oc2c1`, the figure is 109%.
Still for that read-out and setting: for `CN(C)c1ccc(/C=N\Nc2cc(=O)[nH]c3ccc(Cl)cc23)cc1` the value was 98%.
